AHR act – human AHR activation | AHR-responsive luciferase reporter cells, luminescence | activation, % at 5 µM | actives 2.5% (n = 320,000) | AID 2796; in the data active = activation above about 47%
EBI2 block – blocks human EBI2 receptor beta-arrestin signaling | AID 651636 | actives 0.81% (n = 360,000) | EBI2 beta-arrestin recruitment, luminescence, 7a,25-OHC stimulated | P32249 | inhibition, % at 5 µM; in the data active = inhibition above about 38%;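 also: enzyme fragment complementation signal reports receptor beta-arrestin coupling in cells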
Target sequence (P32249 whole entry, looked up, the tested form may be a part): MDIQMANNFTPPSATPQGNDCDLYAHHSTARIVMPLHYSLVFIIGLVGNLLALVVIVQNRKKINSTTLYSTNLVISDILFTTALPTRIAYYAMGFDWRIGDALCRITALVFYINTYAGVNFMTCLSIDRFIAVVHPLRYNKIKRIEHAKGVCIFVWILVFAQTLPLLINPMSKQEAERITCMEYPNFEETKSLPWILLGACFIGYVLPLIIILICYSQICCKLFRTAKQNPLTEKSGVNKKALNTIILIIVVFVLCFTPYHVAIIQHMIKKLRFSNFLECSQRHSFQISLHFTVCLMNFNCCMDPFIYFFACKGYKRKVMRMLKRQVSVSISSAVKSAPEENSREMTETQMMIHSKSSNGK
SENP6 block – inhibitors of human SENP6 protease; AID 2599; Q9GZR1; actives 1.8% (n = 330,000); inhibition, % at 10 µM; Recombinant SENP6 catalytic domain, aminoluciferin luminescence;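 active = inhibition above about 50% at the single tested dose, limit read from the data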
SENP8 block-1 – SENP8 (human) protease inhibition. Q96LD8. recombinant SENP8, Nedd8 substrate fluorescence. inhibition, % at 20 µM. actives 0.64% (n = 360,000); in the data active = inhibition mostly above about 40%, no sharp cut-off; inactive = mostly below about 27%
Target sequence (Q96LD8 whole entry, looked up): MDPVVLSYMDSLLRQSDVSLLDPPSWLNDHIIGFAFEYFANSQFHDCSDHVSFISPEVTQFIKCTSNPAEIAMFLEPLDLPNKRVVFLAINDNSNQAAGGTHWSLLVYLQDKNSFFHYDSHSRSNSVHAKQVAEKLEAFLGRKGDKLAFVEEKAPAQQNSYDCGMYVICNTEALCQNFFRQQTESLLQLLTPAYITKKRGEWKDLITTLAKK
SENP8 block-2 – SENP8 protease inhibition | Q96LD8 | purified SENP8, Z-RLRGG-aminoluciferin cleavage, luminescence | inhibition, % at 10 µM | actives 1.2% (n = 330,000) | AID 2540; in the data active = inhibition above about 50%
SENP7 inh – inhibitors of human SENP7 protease; recombinant SENP7, Z-RLRGG-aminoluciferin luminescence, 40 min; inhibition, % at 5 µM; Q9BQF6; actives 1.5% (n = 330,000);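 active = inhibition above about 50% at the single test dose, limit read from the data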
SENP8 conf – confirmation of human SENP8 protease inhibitors | purified SENP8, Nedd8-AMC/pro-Nedd8 cleavage fluorescence, 30 min | AID 624319 | shares compounds with SENP8 block-1 | inhibition, % at 25 µM | actives 15% (n = 1,400); in the data active = inhibition mostly above about 39%, no sharp cut-off; inactive = mostly below about 34%
Large screens that a line does not name were inactive (follow-up assays come after a bar, where shown). An excerpt weighted towards active compounds, which were near 5% of everything screened.

Cc1ccc2nc(NC(=O)CSc3nncc(=O)n3N)sc2c1	none
COc1ccc(CNC(=O)[C@H](Cc2ccccc2)NC(=O)C2CCN(C(=O)[C@H](C)N)CC2)cc1	SENP8 block-1 51 | SENP8 conf inactive
COc1ccc(CCNC(=O)C2CCN(S(=O)(=O)c3cnc[nH]3)CC2)cc1OC	SENP8 block-1 40 | SENP8 conf inactive
COc1ccc(NS(=O)(=O)c2ccc(O)c(NS(=O)(=O)c3ccc(NC(C)=O)cc3)c2)cc1	none
CC1C(=O)N2CCCc3cc(S(=O)(=O)N(C)c4ccccc4)cc1c32 (stereo unspecified)	none
CCOc1ccc(/C=C/C(=O)Nc2ccc(OC)cc2[N+](=O)[O-])cc1	SENP8 block-1 40.7 | SENP8 conf inactive
COC(=O)c1ccc(COc2c(F)c(F)cc(F)c2F)o1	none
Cc1nc(SCC(=O)O)c2oc3ccccc3c2n1	SENP8 block-1 47 | SENP8 conf inactive
Oc1ccc(N2CCN(Cc3ccc(OCCCN4CCCCC4)cc3)CC2)cc1	SENP8 block-1 40 | SENP8 conf inactive
COc1ccc(CCNC(=O)CCC(=O)N2CCN(S(=O)(=O)c3ccccc3)CC2)cc1OC	SENP8 block-1 48 | SENP8 conf inactive
O=c1cc(-c2ccc(Cl)cc2)[nH][nH]1	SENP8 block-1 43.1 | SENP8 conf inactive
COc1ccc(-c2nc(C#N)c(N3CCc4ccccc4C3)o2)cc1OC	none
O=C(c1cc2cc3ccc(Cl)cc3nc2o1)N1CCCCCC1	none
CCn1c2ccccc2c2cc(NC(=O)COc3ccc(OC)cc3)ccc21	none
CCCCN1C(=S)NC[C@@H]1Cc1ccccc1	none
NC(=O)c1c(NC(=O)c2ccccc2C(=O)O)sc2c1CCCC2	none
CCCc1cc(=O)oc2cc(C)cc(OCC(=O)Nc3ccc(S(N)(=O)=O)cc3)c12	none
CCOc1cc(/C=N/NC(=O)c2ccccn2)ccc1OC(=O)c1cccs1	none
O=C(CNC(=O)c1ccccc1)OCC(=O)N1N=C(c2ccc(Cl)cc2)CC1c1ccco1 (stereo unspecified)	none
O=C1NC2(CCCCC2)C(=O)N1Cc1cccc(C(F)(F)F)c1	none
CN(C)c1ccc(/C=N/NC(=O)c2ccn(C)n2)cc1	none
CCOc1ncccc1C(=O)Nc1cc(S(=O)(=O)N2CCCCCC2)ccc1OC	none (no result: AHR act)
Cc1cc(NC(=O)Nc2ccc(Cl)c(Cl)c2)no1	none
CC1=NCCN1S(=O)(=O)c1cc(Cl)ccc1Cl	SENP8 block-1 47.7 | SENP8 conf inactive
CCOC(=O)c1nn(-c2ccccc2)cc1O	none
O=c1c2ccccc2c(C=NCCc2ccccc2)c(O)n1Cc1ccccc1	SENP8 block-1 46.6 | SENP8 conf 50.6
Nc1ccc(C#Cc2ccccc2)cc1	none
O=C(C1CCC(=O)N1Cc1ccccc1Cl)N1CCN(c2cccc(Cl)c2)CC1 (stereo unspecified)	SENP8 block-1 40.4 | SENP8 conf inactive
COc1ccc(CNC(=O)[C@@H](NC(=O)C2CCN(C(=O)[C@@H](N)Cc3ccccc3)CC2)C(C)C)cc1	SENP8 block-1 54 | SENP8 conf inactive
Cc1cc2n(n1)C(c1ccco1)Nc1ccccc1-2 (stereo unspecified)	none
N#C/C(=C\c1ccc(O)c([N+](=O)[O-])c1)c1nc2ccccc2s1	SENP8 block-1 54.2 (no result: AHR act, SENP6 block, SENP8 block-2, SENP7 inh) | SENP8 conf 42.3
O=C(COC(=O)c1cc[n+]([O-])cc1)Nc1ccc(F)c([N+](=O)[O-])c1	none
CC(C)c1cc(C(=O)N/N=C/c2cccnc2)n[nH]1	none
C=CCC1(N(C(C)=O)c2ccccc2C)CCCCC1	none
O=C(C1CCN(S(=O)(=O)c2cnc[nH]2)CC1)N1CCc2ccccc2C1	SENP8 block-1 42 | SENP8 conf inactive
Cc1cc(C)cc(NC(=O)N(CCC#N)Cc2cccs2)c1	none
CSc1nncc(/C(C)=N\Nc2ccccc2)n1	SENP8 block-1 52 | SENP8 conf inactive
O=[N+]([O-])c1ccc(N/N=C/c2c[nH]c3ccccc23)cc1	EBI2 block 41.7, SENP8 block-1 52.1 | SENP8 conf inactive
COc1cc(=O)n(C)c2c(O)cccc12	SENP8 block-1 55.7 | SENP8 conf inactive
Cc1ccc(N(CC2CO2)S(=O)(=O)c2ccc([N+](=O)[O-])cc2)cc1 (stereo unspecified)	none
CC(=O)c1ccc(NC(=O)CN2C(=O)COc3ccc(S(=O)(=O)N4CCCC4)cc32)cc1	none
CCCCc1ccc(NC(=S)Nc2ccc(Nc3ccc(OC)cc3)cc2)cc1	SENP8 block-1 41.6 | SENP8 conf inactive
CC1CCN(c2ccc(C(=O)NCc3ccco3)cc2[N+](=O)[O-])CC1	SENP8 block-1 42 | SENP8 conf inactive
O=[N+]([O-])c1cc(C(F)(F)F)cc([N+](=O)[O-])c1NN=C1CCCCC1	SENP8 block-1 41.8 | SENP8 conf inactive
CCc1nc(SCC(=O)N2CCCc3ccccc32)c2oc3ccccc3c2n1	SENP8 block-1 46 | SENP8 conf inactive
COC/C=C/C1=CC2=CC(=O)C(C)(OC(=O)c3cnc4ccccc4n3)C(=O)C2=CN1CCCCO (stereo unspecified)	SENP8 block-1 55.5 | SENP8 conf 45.8
Cc1[nH]n2c(=O)cc(-c3ccc([N+](=O)[O-])cc3)nc2c1-c1ccccc1	SENP8 block-1 44 | SENP8 conf inactive
COc1ccc2[nH]cc(CCNC(=O)COc3ccc4ccc(=O)oc4c3)c2c1	SENP8 block-1 42 | SENP8 conf inactive
Cc1ccc(N(CCC#N)C(=O)CSc2nnc3ccccn23)cc1	none
COc1cc(C)ccc1S(=O)(=O)NC(=O)C1(C)CCN1C(=O)Cc1ccc(Cl)cc1Cl (stereo unspecified)	none (no result: AHR act, SENP6 block, SENP8 block-2, SENP7 inh)
Cc1ccc(C)c(Nc2c([N+](=O)[O-])cc(C(=O)N3CC(=O)Nc4ccccc43)cc2[N+](=O)[O-])c1	SENP8 block-1 60.2 | SENP8 conf inactive
COc1cccc2nc3cc(C)c(C)cc3nc12	SENP6 block 90.8, SENP8 block-1 42.2, SENP8 block-2 94.7, SENP7 inh 97.4 | SENP8 conf 78.0
CC(C)[C@H]1C(=O)Nc2ccccc2N1C(=O)N[C@@H](Cc1ccccc1)C(=O)N[C@@H](C(=O)O)c1ccccc1	SENP8 block-1 44 | SENP8 conf inactive
COc1ccc(S(=O)(=O)Nc2cccc(S(=O)(=O)NC3=NCCC3)c2)cc1[N+](=O)[O-]	none
O=C(CCCCCNC(=O)N1CCn2c1nc1ccccc12)N[C@@H](Cc1ccccc1)C(=O)O	SENP8 block-1 47.3 | SENP8 conf inactive
COc1ccc(NC(=O)C(C)(C)Oc2ccc(Cl)cc2)cn1	none
N#CC1(CCCN2CCCCC2)c2ccccc2CCc2ccccc21	SENP8 block-1 40.7 | SENP8 conf inactive

Bioassay records: PubChem, several laboratories
